Test system: BMPR1A
Details: concentration: 1 μM, replicates: in singlicate; n = 1
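Also: KINOMEscan kinase panel screen.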

| SMILES | %Inh |
| --- | --- |
| N#Cc1ccc(Oc2ccc(Nc3ncnc4cc[nH]c34)cc2Cl)cc1 | 18% |
| Cc1cc(N2CCC(NS(=O)(=O)c3ccc(F)cc3)CC2)nc(Nc2cccc(C#N)c2)n1.O=C(O)C(F)(F)F [GSK1653537] | 0% |
| O=C(NCCCN1CCCC1=O)c1cnc(NCc2cc(Cl)ccc2Cl)nc1NC1CCNCC1 | 6% |
| c1ccc(-c2ccc3c(-c4ccnc(Nc5ccc6c(c5)OCCO6)n4)cnn3n2)cc1 [GW818941] | 0% |
| CNc1nccc(-c2c(-c3ccc(F)cc3)ncn2CCCN2CCOCC2)n1 [SB-222516] | 13% |
| C[C@@H]1CCN(C(=O)CO)C[C@@H]1N(C)c1ncnc2[nH]ccc12 | 23% |
| Cn1ccc2ncnc(Oc3ccc(NC(=O)Nc4cccnc4)c(Cl)c3)c21 | 0% |
| O=C(c1ccc(-c2cc(-c3c[nH]nc3-c3ccccn3)ccn2)cc1)N1CCCC1 [GW792479] | 0% |
| O=C(Nc1n[nH]c2nc(-c3ccco3)c(Br)cc12)c1ccc(CN2CCCC2)cc1.O=C(O)[C@H](O)[C@@H](O)C(=O)O [SB-742352] | 0% |
| Nc1n[nH]c2nnc(-c3ccccc3)cc12 [SB-517389] | 4% |
| Oc1ccc2ncnc(Nc3ccc(OCc4ccccc4)cc3)c2c1 [GI262866] | 0% |
| O=C(CCO)NCCn1ccc2ncnc(Nc3ccc(Oc4cccc(C(F)(F)F)c4)c(Cl)c3)c21 | 0% |
| Nc1nc(-c2cccnc2)c(-c2ccnc3ccccc23)s1 [GW684083] | 0% |
| COc1ccc(Nc2nccc(N3CCC(NC(=O)c4cccc(NC(C)=O)c4)C3)n2)cc1 (stereo not drawn) [GSK1379732] | 0% |
| CC(=O)Nc1n[nH]c2ncc(-c3ccccc3)cc12 [SB-548492] | 30% |
| COc1ccc(Nc2nccc(N3CCC(NC(=O)Nc4ccc5c(c4)OCO5)C3)n2)cc1 (stereo not drawn) [GSK1379745] | 13% |
| CCCc1ccc(S(=O)(=O)NC2CCN(c3ccnc(Nc4ccc(OC)cc4)n3)C2)cc1 (stereo not drawn) [GSK1379737] | 0% |
| Nc1nccc2scc(-c3ccc4c(c3)CCN4C(=O)Cc3cc(F)ccc3F)c12 [GSK2587663] | 0% |

| SMILES | %Inh |
| --- | --- |
| CS(=O)(=O)CCNCc1nc(-c2ccc3ncnc(Nc4ccc(OCc5cccc(F)c5)c(Cl)c4)c3c2)cs1.Cl [GW583340] | 0% |
| COc1ccc(NC(=O)Nc2ccc(C)c(-c3ccc(C(=O)Nc4ccncc4)cc3)c2)cc1 [GSK1398475] | 0% |
| FC(F)(F)c1cc(Nc2nccc(-c3c(-c4ccc(Cl)cc4)nn4ncccc34)n2)ccc1Cl [GW829351] | 0% |
| Cl.Cl.c1ccc(-c2cc3ccncc3cc2OC2CCNCC2)cc1 [GSK1122999] | 0% |
| Nc1nc(-c2ccc3c(N)n[nH]c3c2)cc(N2CCCCC2)n1 [GSK2228768] | 0% |
| COc1cc2c(Nc3cccc(NC(=O)c4ccccc4)c3)ncnc2cc1OCCCN1CCOCC1 [GSK223810] | 9% |
| Clc1cccc(-c2nc(Nc3ccncc3)c3ccccc3n2)c1 [GW873004] | 21% |
| CSc1ccc(NC2=C(c3ccccc3Cl)C(=O)NC2=O)cc1 [SB-342411] | 0% |
| O=C(Nc1ccccc1F)NC1CCN(c2ccnc(Nc3ccc(F)cc3)n2)C1 (stereo not drawn) [GSK1379722] | 0% |
| Cc1ccc(NC(=O)c2cccc(C#N)c2)cc1-c1ccc(C(=O)Nc2ccncc2)cc1 [GSK1398463] | 0% |
| Nc1nc(-c2ccc3c(N)n[nH]c3c2)cc(N2CCC[C@@H](C(=O)Nc3ccccc3)C2)n1.O=C(O)C(F)(F)F.O=C(O)C(F)(F)F [GSK2288359] | 0% |
| CCc1nc(-c2cccc(C)c2)c(-c2ccnc(NC(=O)c3ccccc3)c2)s1 | 0% |
| Cl.Fc1ccccc1COc1ccc(Nc2ncnc3ccc(-c4nnc(C(F)(F)F)o4)cc23)cc1Cl [GW424170] | 0% |
| Clc1cc(Nc2ncnc3cc[nH]c23)ccc1OCc1ccccn1 | 25% |
| CC(C)N1CCC(n2cnc(-c3ccc(F)cc3)c2-c2ccnc(N)n2)CC1 [SB-223132] | 10% |
| COC(=O)c1cccc(NC(=O)NCCNc2ccnc(Nc3ccc(F)cc3)n2)c1 [GSK1379883] | 0% |
| Cc1ccc(C)c(NC(=O)NCCNc2ccnc(Nc3ccc(F)cc3)n2)c1 [GSK1379878] | 0% |
| CCC(CC)(CC)n1cnc2c(N)ncnc21 [SKF-97620] | 7% |
